# According to PubChem BioAssay AID652062 (Broad Institute, 2013):
# Out of some 1,400 compounds screened, about 1,100 (79%) were called active.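 How the source made its calls: active means fitted half-maximal concentration of a falling signal no higher than twice the top valid dose in every test run; inconclusive means runs disagree, or flat partial inhibition, or poor fit; inactive means every run inactive: flat, wrong direction, or potency beyond limit.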 The set was probably picked from earlier hits. Not all results are given here. Results with a measured potency or affinity are listed apart.
# Experiment: HIV-1 AD8 envelope cell-cell fusion blockers – cherry-pick, dose response (AID 652062)
# Conditions: HeLa-AD8 Env / CEM-CCR5 cell fusion, luciferase; at 35 µM (top of the series) unless noted
row,Compound,"activity change, negative = inhibition"
1,CC(=O)Nc1ccc(C(=O)OCC(=O)NC(=O)NCc2ccccc2)cc1,16.9%
2,COCC(=O)Nc1ccc2c(c1)C(=O)N(C)C[C@@H](OC)[C@H](C)CN(C(C)=O)[C@H](C)CO2,28.2%
3,CO[C@H]1CN(C)C(=O)c2cc(NC(=O)c3ccc(F)cc3)ccc2OC[C@H](C)N(C(=O)CN(C)C)C[C@@H]1C,6.3%
4,CO[C@H]1CN(C)C(=O)c2ccc(NC(=O)Nc3cccc(F)c3)cc2OC[C@@H](C)N(C(C)=O)C[C@H]1C,72.4%
5,CO[C@H]1CN(C)C(=O)c2ccc(NC(=O)Nc3cccc(F)c3)cc2OC[C@H](C)NC[C@H]1C,25.2%
6,CCCC(=O)Nc1ccc2c(c1)OC[C@H](C)N(C(=O)CN(C)C)C[C@@H](C)[C@H](OC)CN(C)C2=O,-2.16%
7,CCc1ccc(C(=O)CN2C(=O)NC(C)(c3ccc(C)cc3)C2=O)cc1 (stereo not drawn),-27.5%
8,COc1cccc(S(=O)(=O)N(C)C[C@H]2Oc3cc(C4=CCCC4)ccc3S(=O)(=O)N([C@H](C)CO)C[C@@H]2C)c1,27.1%
9,C[C@H]1CN([C@@H](C)CO)C(=O)Cc2cc(NS(=O)(=O)c3ccccc3)ccc2O[C@@H]1CN(C)Cc1ccc(Cl)c(Cl)c1,-28.9%
10,C[C@@H]1CN([C@H](C)CO)C(=O)c2cc(NS(=O)(=O)c3ccc(F)cc3)ccc2O[C@H]1CN(C)Cc1ccc(C(F)(F)F)cc1,-13.8%
11,COc1ccccc1S(=O)(=O)N[C@H]1CC[C@H](CC(=O)N2CCN(C)CC2)O[C@H]1CO,-27.9%
12,COc1ccc(-c2cn(CC[C@H]3CC[C@H](NS(=O)(=O)c4ccccc4C)[C@H](CO)O3)nn2)cc1,2.4%
13,COc1ccc(S(=O)(=O)N[C@@H]2CC[C@@H](CC(=O)NCCc3ccncc3)O[C@@H]2CO)cc1,-13%
14,CNC[C@H]1Oc2c(NC(=O)Nc3ccc4c(c3)OCO4)cccc2C(=O)N([C@H](C)CO)C[C@@H]1C,65.2%
15,COC(=O)[C@H](Cc1ccccc1)NC(=O)Cn1cnc(C(=O)Nc2ccc(C)c(C)c2)n1,23.2%
16,CCOc1ccccc1C(=O)NCC(=O)NNC(=O)CN(C)S(=O)(=O)c1ccc(Cl)cc1,-52.6%
17,Nc1c(S(=O)(=O)c2ccccc2)cnc2c(-c3ccc(F)cc3)cnn12,63.4% [at 16 µM]
18,COc1ccc(OC)c(-c2cc(C(=O)Nc3c(C)nn(Cc4ccc(Cl)cc4)c3C)no2)c1,-43.8%
19,Cc1ccc2c(c1)c1c3n2CCN(CCC#N)C3CCC1 (stereo not drawn),81.2%

row,Compound,"activity change, negative = inhibition"
1,N#C[C@@H]1[C@H](c2ccc(-c3ccccc3F)cc2)[C@@H](CO)N1C(=O)c1ccccn1,-32.3%
2,N#C[C@H]1[C@@H](c2ccccc2/C=C/c2ccccc2)[C@@H](CO)N1S(=O)(=O)c1cccc(F)c1,108%
3,CCC(=O)N(C)C(c1ccccc1Cl)c1nnnn1-c1c(C)cccc1C (stereo not drawn),49.6%
4,Cc1ccc(S(=O)(=O)N(C)C)cc1NC(=O)C(C)N(C)CCOc1ccc(Cl)cc1 (stereo not drawn),-21.5% [at 8 µM]
5,COc1ccc(NC(=O)CN2CCC(C(N)=O)(N3CCCCC3)CC2)cc1,-10%
6,COCC(=O)N(C)C[C@H]1Oc2ncc(Br)cc2C(=O)N([C@H](C)CO)C[C@H]1C,50.8%
7,O=C(c1ccccc1)N1CCN(c2ncnc3sc4c(c23)CCC4)CC1,-54.4%
8,COCCCNC(=O)c1sc2ncnc(N3CCc4ccccc4C3)c2c1C,60.7%
9,Cc1ccc(C2Oc3ccccc3C3=C2C(c2cccs2)n2ncnc2N3)cc1 (stereo not drawn),12.9%
10,CC(NNC(=S)N1CCCCCC1)c1ccc2ccccc2n1 (stereo not drawn),-26.1%
11,CN1CC(c2ccccc2)C2(SC(=S)N(Cc3ccco3)C2=O)C12C(=O)Nc1ccccc12 (stereo not drawn),-103%
12,CNC[C@H]1Oc2c(NC(=O)Nc3cccc4ccccc34)cccc2C(=O)N([C@H](C)CO)C[C@H]1C,104%
13,C[C@H]1CN([C@@H](C)CO)C(=O)c2cccc(NC(=O)c3ccncc3)c2O[C@@H]1CN(C)C(=O)Nc1cccc2ccccc12,63.7%
14,O=C(NCc1cccc(F)c1)[C@@H]1[C@@H](CO)[C@@H]2Cn3c(ccc(-c4cccnc4)c3=O)[C@H]1N2CC1CC1,1.91%
15,NC(=S)c1ccc(OCCCc2ccccc2)cc1,30.2%
16,O=C(C[C@@H]1C=C[C@@H](NC(=O)c2ccccc2)[C@H](CO)O1)NCc1ccc(Oc2ccccc2)cc1,-28.3%
17,C[C@@H]1CN([C@H](C)CO)C(=O)c2cccc(NS(=O)(=O)c3ccc(Cl)cc3)c2O[C@@H]1CN(C)Cc1ccc(Cl)c(Cl)c1,-25.6%
18,C[C@H]1CN([C@@H](C)CO)C(=O)c2cccc(NS(=O)(=O)c3ccc(Cl)cc3)c2O[C@@H]1CN(C)Cc1ccc(C(F)(F)F)cc1,9.5%
19,CN(C)CC(=O)Nc1ccc2c(c1)[C@H]1C[C@@H](CC(=O)NCCc3ccccc3)O[C@H](CO)[C@H]1O2,14.9% [at 30 µM]
